For one assay, the system named is 7G8. As to the kind of experiment: qHTS profiling for inhibitors of Plasmodium falciparum proliferation (AID 504749). Also: nearly all actives have a fitted effect of over 60% in size. Also: potency is read from the fitted curve at half-maximal effect. Particulars: P. falciparum in erythrocytes, SYBR Green DNA, 72 h; series mostly up to 12.8 µM. The method, boiled down:
(§1)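 SYBR Green fluorescence (ex 485 nm, em 535 nm) reports parasite DNA after 72 h compound exposure of infected red cells at 0.3% parasitemia, 2.5% hematocrit; signal normalized to 0.29 uM artemisinin and vehicle wells.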

The next assay has as its system CP260. Described as above. Particulars: P. falciparum in erythrocytes, SYBR Green DNA, 72 h; series mostly up to 28.7 µM. The method, boiled down:
as §1

A further assay concerns CP265. The assay is described as above. Particulars: P. falciparum in erythrocytes, SYBR Green DNA, 72 h; series mostly up to 12.8 µM. The method, boiled down:
as §1

The test system of a further assay is CP268. Described as above. Particulars: P. falciparum in erythrocytes, SYBR Green DNA, 72 h; series mostly up to 28.7 µM. The method, boiled down: as §1
A further assay concerns CP335. Described as above. The note with it: P. falciparum in erythrocytes, SYBR Green DNA, 72 h; series mostly up to 12.8 µM. The method, boiled down: as §1
In the next assay the test system is DIV14. The assay is described as above. Particulars: P. falciparum in erythrocytes, SYBR Green DNA, 72 h; series mostly up to 28.7 µM. The method, boiled down: as §1
In the next assay the test system is ICS. The assay is described as above. Particulars: P. falciparum in erythrocytes, SYBR Green DNA, 72 h; series mostly up to 28.7 µM. The method, boiled down:
as §1

The test system of a further assay is JCK. The assay is described as above. The note with it: P. falciparum in erythrocytes, SYBR Green DNA, 72 h; series mostly up to 28.7 µM. The method, boiled down: as §1
The next assay concerns PAD. Described as above. The note with it: P. falciparum in erythrocytes, SYBR Green DNA, 72 h; series mostly up to 28.7 µM. The method, boiled down: as §1
In the next assay the test system is PC15. The assay is described as above. Particulars: P. falciparum in erythrocytes, SYBR Green DNA, 72 h; series mostly up to 28.7 µM. The method, boiled down: as §1
Another assay deals with PC26. The description is as above. The note with it: P. falciparum in erythrocytes, SYBR Green DNA, 72 h; series mostly up to 28.7 µM. The method, boiled down:
as §1

The test system of the next assay is SC27B. The assay is described as above. The note with it: P. falciparum in erythrocytes, SYBR Green DNA, 72 h; series mostly up to 28.7 µM. The method, boiled down: as §1
Another assay has as its system TAB113. The assay is described as above. The note with it: P. falciparum in erythrocytes, SYBR Green DNA, 72 h; series mostly up to 28.7 µM. The method, boiled down: as §1
The subject of the next assay is W2. The description is as above. Particulars: P. falciparum in erythrocytes, SYBR Green DNA, 72 h; series mostly up to 12.8 µM. The method, boiled down:
as §1

Assay [1] has as its target Cytochrome P450 3A4 (Homo sapiens) (UniProt P08684). The assay is described as follows: qHTS Assay for Inhibitors and Substrates of Cytochrome P450 3A4 (AID 884). Also: nearly all actives have a fitted effect of over 50% in size. Also: potency is read from the fitted curve at half-maximal effect. The method, boiled down:
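Luminescent readout of luciferin produced by CYP3A4 (20 nM) dealkylation of Luciferin-PPXE, 25 uM (its KM). NADPH-driven reaction ran 60 min at RT after 10 min compound preincubation; data scaled to 57 uM ketoconazole as 100% inhibition.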

The target is the same in assay [2]. The assay is described as follows: qHTS Assay for Activators of Cytochrome P450 3A4 (AID 885). Also: nearly all actives have a fitted effect of over 65% in size. The method, boiled down:
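Activators are scored by enhanced luminescence from CYP3A4 conversion of luciferin-PPXE (25uM, equal to KM) to luciferin, after 60 min at RT with an NADPH-regenerating system.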

Assay [3] is described as follows: Confirmation and Secondary Assay for Modulators of Hemoglobin Beta Chain Splicing at IVS2 654 locus (AID 910).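 Also: HeLa cells stably carrying EGFP split by mutant beta-globin IVS2-654 intron.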 The method, boiled down: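 HeLa cells stably expressing EGFP interrupted by β-globin IVS2-654 intron, seeded overnight in Opti-MEM/2% FCS, then treated 2 days at 37 °C. Restored splicing read as total peak GFP intensity per well by laser scanning cytometry (488 nm excitation, 500–520 nm emission); 500 nM antisense PNA as control.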

A short description of assay [4]: Confirmation and Secondary Assay for Modulators of Hemoglobin Beta Chain Splicing at IVS2 705 locus (AID 930).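 Also: HeLa cells stably expressing the EGFP-705 splicing reporter; GFP fluorescence per well restored by corrected splicing of the IVS2-705 intron in EGFP.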 The method, boiled down:
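HeLa cells stably carrying EGFP interrupted by mutant beta-globin intron 2 (IVS2-705) treated 2 days at 37C with compound; 500 nM antisense PNA as control. Correct splicing read as total peak GFP intensity per well by laser-scanning cytometry.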

Assay [5] addresses Cytochrome P450 2C19 (Homo sapiens) (UniProt P33261). As to the kind of experiment: qHTS Assay for Inhibitors and Substrates of Cytochrome P450 2C19 (AID 899). Also: nearly all actives have a fitted effect of over 60% in size. Also: potency is read from the fitted curve at half-maximal effect. The method, boiled down:
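Signal comes from luciferase acting on luciferin released by CYP2C19-mediated hydroxylation of Luciferin-H EGE, 10uM (KM). Assay mix: 5nM enzyme, 50mM KPO4; 60 min at 37C with NADPH regeneration. Data normalized against 57uM ketoconazole.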

The source of these data is PubChem BioAssay (NCATS).

Values without a mark were called inactive. Inconclusive results are not listed. Calls of active or inactive are those of the source. Calls follow the shape of the dose curve; as a rule, active = well fitted curve in the direction sought with a large enough effect; inconclusive = small, poorly fitted or top-dose-only effect, or another doubt; inactive = no such curve, though single readings can be large; an effect the other way counts as inactive or inconclusive.

Cytochrome P450 3A4 (Homo sapiens), sequence (P08684 whole entry, looked up): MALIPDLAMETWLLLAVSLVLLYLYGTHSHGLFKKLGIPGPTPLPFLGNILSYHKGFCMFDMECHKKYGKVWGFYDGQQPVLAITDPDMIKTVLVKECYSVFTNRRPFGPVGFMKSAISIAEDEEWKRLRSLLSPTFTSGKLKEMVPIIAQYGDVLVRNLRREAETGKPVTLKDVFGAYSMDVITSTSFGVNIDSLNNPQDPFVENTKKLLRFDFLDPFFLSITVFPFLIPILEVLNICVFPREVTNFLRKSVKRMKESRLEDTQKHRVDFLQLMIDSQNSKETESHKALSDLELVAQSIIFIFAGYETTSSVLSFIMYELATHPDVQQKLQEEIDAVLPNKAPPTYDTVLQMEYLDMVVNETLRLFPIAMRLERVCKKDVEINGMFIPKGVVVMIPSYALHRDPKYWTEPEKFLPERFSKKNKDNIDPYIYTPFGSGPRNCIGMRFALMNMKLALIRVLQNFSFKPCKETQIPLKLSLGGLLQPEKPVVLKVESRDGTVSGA
Cytochrome P450 2C19 (Homo sapiens), sequence (P33261 whole entry, looked up): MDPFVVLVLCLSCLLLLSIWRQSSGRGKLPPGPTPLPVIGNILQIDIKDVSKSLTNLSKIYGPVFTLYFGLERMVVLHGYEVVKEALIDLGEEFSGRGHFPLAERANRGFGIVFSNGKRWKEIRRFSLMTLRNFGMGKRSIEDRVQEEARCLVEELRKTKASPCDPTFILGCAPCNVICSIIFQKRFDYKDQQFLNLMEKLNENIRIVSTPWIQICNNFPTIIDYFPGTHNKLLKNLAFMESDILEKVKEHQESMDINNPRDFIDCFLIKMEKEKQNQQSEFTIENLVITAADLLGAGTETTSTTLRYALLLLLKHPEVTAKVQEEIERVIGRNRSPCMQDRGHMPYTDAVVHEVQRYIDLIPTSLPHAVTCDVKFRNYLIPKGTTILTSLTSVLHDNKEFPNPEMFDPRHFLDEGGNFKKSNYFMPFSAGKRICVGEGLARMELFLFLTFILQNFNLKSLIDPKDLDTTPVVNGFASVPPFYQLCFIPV

As for `C[N+]1([O-])[C@@H]2CC[C@H]1CC(OC(=O)[C@@H](CO)c1ccccc1)C2` (stereo partly drawn), the Potency entry in the assay on 7G8, in the assay with CP260, with CP265, in the assay on CP268, in the assay with CP335 and in the assay on DIV14 was “inactive” throughout. Moreover, the Potency result in the assay on ICS, in the assay on JCK, in the assay on PAD, with PC15, with PC26 and in the assay on SC27B was “inactive” throughout. Also, the Potency entry in the assay with TAB113 and with W2 was “inactive” in each case.

Take `CC1=C2[C@@H]3OC(=O)[C@@H](C)[C@@H]3CC[C@]2(C)C=CC1=O`: the Potency entry in the assay on 7G8, in the assay with CP260, in the assay with CP268, in the assay on CP335, in the assay on DIV14 and in the assay with ICS was “inactive” each time. In addition, the Potency result with JCK, with PC15, with PC26 and in the assay with W2 was “inactive” each time.

As to `CC(C)c1c(CN(C)[C@@H](C)Cc2ccccc2)n(C)n(-c2ccccc2)c1=O`, in assay [1], the Potency is 3.98 µM (active). Moreover, the Potency result (in [2]; in the assay on CP260; in the assay on CP265; in the assay with CP268; in the assay on CP335; in the assay with DIV14) was “inactive” in each case. In addition, the Potency entry in the assay with JCK, in the assay on PAD, in the assay on PC15, with PC26, with SC27B and in the assay with TAB113 was “inactive” in each case.

As for `N[C@H]1C[C@H]1c1ccccc1`, the Potency entry in the assay with 7G8, in the assay with CP265, with CP268, in the assay with CP335, in the assay on DIV14 and in the assay with ICS was “inactive” each time. For the same compound, the Potency result in the assay on JCK, in the assay on PAD, in the assay on PC15, in the assay on PC26, with SC27B and with TAB113 was “inactive” each time. In the assay with W2, the Potency result is “inactive”.

Consider `COc1cc2c(cc1O)[C@H]1Cc3ccc(OC)c(O)c3CN1CC2`, for which the Potency entry in [2] was “inactive”.

`CC(C)C[C@H]1C(=O)N2CCC[C@@H]2[C@@]2(O)O[C@](NC(=O)[C@@H]3C=C4c5cccc6[nH]cc(c56)C[C@@H]4N(C)C3)(C(C)C)C(=O)N12`: in assay [1], the Potency is 2 µM (active).

`CNC(=O)N(C)c1nnc(C(C)(C)C)s1`: the Potency entry in assay [2], in assay [3] and in assay [4] was “inactive” in each case.

Regarding `CO[C@@H](C)[C@](O)(C(=O)OCC1=CCN2CC[C@@H](O)[C@H]12)C(C)C`, the Potency entry in [5] is “inactive”.

As to `C[C@@]12CC[C@H](O)C[C@@H]1CC[C@H]1[C@@H]2C[C@@H](O)[C@]2(C)[C@@H](C3=CC(=O)OC3)CC[C@]12O`, the Potency result in assay [5] is “inactive”.

Consider `CN[C@@H](C)[C@H]1CC[C@@H](N)[C@@H](O[C@@H]2[C@@H](O)[C@@H](O[C@H]3OC[C@@](C)(O)[C@@H](NC)[C@@H]3O)[C@H](N)C[C@@H]2N)O1` (tested in a mixture with another compound), for which the Potency entry with 7G8, in the assay with CP260, with CP265, in the assay with CP268, with CP335 and with DIV14 was “inactive” each time. Also, the Potency result in the assay on ICS, in the assay with JCK, in the assay with PAD, in the assay with PC15, in the assay on PC26 and with SC27B was “inactive” in each case. Further, the Potency result in the assay with TAB113 and in the assay with W2 was “inactive” throughout.

For `C[C@@H]1O[C@H](O[C@@H]2C=C3CC[C@H]4[C@@H](CC[C@]5(C)[C@@H](c6ccc(=O)oc6)CC[C@]45O)[C@@]3(C)CC2)[C@@H](O)[C@H](O)[C@@H]1O`, the Potency result in the assay with 7G8, with CP260, in the assay on CP265, with CP268, in the assay on CP335 and in the assay with DIV14 was “inactive” each time. The Potency result with ICS, in the assay on JCK, in the assay on PAD, with SC27B, with TAB113 and in the assay on W2 was “inactive” throughout.

For `CC[C@]1(c2cccc(O)c2)CCCCN(C)C1`, the Potency result in the assay with 7G8, in the assay with CP260, in the assay with ICS, with JCK and in the assay on TAB113 was “inactive” each time. Besides, the Potency in the assay with W2 was 3.22 µM (active).

`c1cncc([C@H]2CCCCN2)c1`: the Potency entry in assay [1] was “inactive”. In addition, the Potency in [5] is 5.01 µM (active).

As for `CCCCCCCCCc1ccc(O)cc1`, the Potency result in assay [3] and in assay [4] was “inactive” each time.

As to `CC[C@H]1C(=O)OC[C@H]1Cc1cncn1C`, the Potency in assay [1] is 3.16 µM (active). For the same compound, the Potency entry in [2] was “inactive”.

With `COc1cc2c(cc1O)C[C@H]1c3c(cc(O)c(OC)c3-2)CCN1C`, the Potency entry in [2] and in assay [5] was “inactive” throughout.

As to `Clc1ccc([C@@H](OCCN2CCCCC2)c2ccccc2)cc1`, the Potency is 3.55 µM (active) in the assay on 7G8; 3.16 µM (active) in the assay with CP260; 1.58 µM (active) in the assay on ICS; 3.16 µM (active) in the assay with PC15; 1.81 µM (active) in the assay with W2.

On to `CN1C[C@H](CO)C=C2c3cccc4[nH]cc(c34)C[C@@H]21`, for which the Potency result in assay [2] is “inactive”.
